Test results from PubChem BioAssay.
Values without a mark were called inactive. How the calls were made is not given here.

These compounds were tested against Pantothenate synthetase (Mycobacterium tuberculosis (strain ATCC 25618 / H37Rv)) (UniProt P9WIL5) (assay: Recombinant Mtb pantothenate synthetase (PanC) inhibitors, coupled enzyme, confirmatory (AID 375;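 further: 0% = full reaction with vehicle and 100% = no enzyme background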)). Settings: coupled enzyme assay; at 10 µM, hits give high values.
Sequence of Pantothenate synthetase (Mycobacterium tuberculosis (strain ATCC 25618 / H37Rv)) (P9WIL5 whole entry, looked up): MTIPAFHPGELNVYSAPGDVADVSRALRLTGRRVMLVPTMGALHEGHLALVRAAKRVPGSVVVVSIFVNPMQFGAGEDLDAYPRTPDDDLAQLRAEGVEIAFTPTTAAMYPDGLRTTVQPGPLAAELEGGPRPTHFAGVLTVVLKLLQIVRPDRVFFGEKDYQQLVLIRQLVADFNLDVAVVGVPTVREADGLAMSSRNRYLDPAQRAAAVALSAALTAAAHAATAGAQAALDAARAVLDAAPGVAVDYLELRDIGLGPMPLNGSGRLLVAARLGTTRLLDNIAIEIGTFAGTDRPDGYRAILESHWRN
`CC(=O)N1CCN(c2ccc(N=Cc3c(O)n(Cc4ccccc4)c(=O)[nH]c3=O)cc2)CC1` was tested, and the inhibition was 0%.
For `COc1ccc(C)cc1S(=O)(=O)N(C)CC(=O)Nc1ccc2c(c1)OCCO2`, the inhibition was 2%.
`O=C(C1CC1)N1CCC(c2nc(-c3ccc(S(=O)(=O)NCC4CCCO4)cc3)no2)CC1` (stereo not given) gave an inhibition of 0%.
Work on `CC(=O)N(C(C)=O)c1c(C#N)c(C)n(-c2ccccc2)c1C(=O)c1ccccc1` yielded an inhibition of 0%.
Work on `COc1ccc2c(c1)OC(O)(C(F)F)CC2=O` (stereo not given) yielded an inhibition of 0%.
For `COc1ccc2c(c1)[nH]c1c(=O)n(CC3CCCO3)cnc12` (stereo not given), the inhibition was 1%.
For `Cc1ccc2[nH]cc(C(=O)CN3CCC4(CC3)OCCO4)c2c1`, the inhibition was 0%.
`C1CCC(C(CC2CCCCN2)C2CCCCC2)CC1` (stereo not given) gave an inhibition of 3%.
With `CC(O)Cn1cnc2c1c(=O)n(C)c(=O)n2C` (stereo not given) the inhibition was 2%.
In the case of `CC(C)(C)c1nc(CN2CCOCC2)ccc1O`, the inhibition is reported as 1%.
For `CCn1c(SCC(=O)Nc2ccc3c(c2)OCO3)nnc1-c1cnccn1`, the inhibition was 0%.
With `NC(=O)C1CCN(c2nc(-c3ccccc3)nc3ccccc23)CC1` the inhibition was 0%.
For `COc1ccc2[nH]c(=O)c(CN(Cc3cccs3)Cc3nnnn3C(C)(C)C)cc2c1`, the inhibition was 0%.
Work on `CCCCn1nnc(NC(=O)Cc2ccc(Cl)cc2)n1` yielded an inhibition of 0%.
Work on `Cc1cccc2cc(CN(CC3CCCO3)C(=O)c3cnccn3)c(=O)[nH]c12` (stereo not given) yielded an inhibition of 0%.
For `O=C(c1ccccc1)c1ccc(N2CCOCC2)c(NC(=O)c2ccco2)c1`, the inhibition was 11%.
Compound `O=C(c1c(Cl)nc2sccn12)N(C(=O)c1c(Cl)nc2sccn12)c1ccc(Cl)cn1` has an inhibition of 0%.
For `CCC(C)(C)NC(=O)C(c1ccco1)N(C(=O)Cn1nnc2ccccc21)c1ccc2c(c1)OCO2` (stereo not given), the inhibition was 0%.
`c1ccc2c3nnc4n(c-3nc2c1)CCCS4` gave an inhibition of 1%.
`CCCn1c(N)c(C(=O)CSc2nnc(Cc3ccccc3)o2)c(=O)n(C)c1=O` showed an inhibition of 2%.
Compound `CCOc1ccc(-c2noc(-c3ccncc3)n2)cc1OCC` has an inhibition of 4%.
In the case of `O=C(CCn1c(=O)oc2ccccc21)NCc1ccco1`, the inhibition is reported as 1%.
`C=CCN(CC=C)C(=O)Nc1cc(Cl)ccc1OC` was tested, and the inhibition was 0%.
In the case of `CC1CCc2c(sc(N)c2C(N)=O)C1` (stereo not given), the inhibition is reported as 0%.
`CCOC(=O)c1c(-c2ccc(C)o2)csc1NC(=O)CN1CCN(CC)CC1` showed an inhibition of 0%.
Work on `CC(C)C(NC(=O)c1ccccc1NC(=O)c1ccco1)C(=O)O` (stereo not given) yielded an inhibition of 4%.
`Cc1nn(Cc2ccccc2)c(C)c1NC(=O)CCC(=O)O` showed an inhibition of 2%.
Compound `COc1cccc(-c2nc(CSCC(=O)N3CCc4ccccc43)c(C)o2)c1` has an inhibition of 0%.
`Cn1c(=O)c2c(nc(CN3CCc4ccccc4C3)n2Cc2cccc(Cl)c2)n(C)c1=O` showed an inhibition of 0%.
Work on `Cc1cc(=O)[nH]c2c1cnn2Cc1ccccc1` yielded an inhibition of 1%.
`CSc1cccc(NC(=O)C2CCN(S(C)(=O)=O)CC2)c1` gave an inhibition of 0%.
`O=C(O)C1C2C=CC(C3CC23)C1C(=O)NCCc1ccccc1` (stereo not given) was tested, and the inhibition was 6%.
`O=C(Nc1ccc(CN2CCOCC2)cc1)c1cc2ccccc2oc1=O` showed an inhibition of 4%.
Work on `CNc1nnc(-c2cccc(N(C)C)c2)s1` yielded an inhibition of 0%.
With `CCCSCCCNC(=O)Cn1cc2c(n1)CCC(C)C2` (stereo not given) the inhibition was 2%.
Compound `COc1cccc(C2CC(c3c(Cl)cccc3Cl)n3nc(N)nc3N2)c1` (stereo not given) has an inhibition of 0%.
`Cc1cn(C2CC3OCC3O2)c(=O)[nH]c1=O` (stereo not given) was tested, and the inhibition was 0%.
In the case of `CCS(=O)(=O)c1ccc(S(=O)(=O)CC)s1`, the inhibition is reported as 0%.
`CCCOc1ccc(C2C(C(=O)c3ccc(C)o3)=C(O)C(=O)N2Cc2cccnc2)cc1` (stereo not given) was tested, and the inhibition was 10%.
`CCN1C(=O)CC(N2CCC(Nc3ccc(F)cc3)CC2)C1=O` (stereo not given) gave an inhibition of 0%.
